The panel holds about 83,000 compounds, 20% with a hit somewhere; the sample as a whole holds those more often.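 Cell lines were cultured in 96-well plates, exposed to a single compound concentration, and assessed for percent growth 48 hours later.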 Active and inactive are the calls of the source. Rule for the calls: active = growth percent below 10; inactive = the rest.

The first test deals with NCI-H322M lung. The test is described as follows: NCI-60 one-dose screen, 48 h (100 = growth as untreated, 0 = no growth, -100 = all killed). As to conditions: 10 µM unless noted.
Turning to `Cc1sc2c(c1C)C(c1ccc(Cl)cc1)=N[C@@H](CC(=O)NCCCCCNC(=O)COc1ccc(C3CCC(=O)NC3=O)cc1)c1nnc(C)n1-2` (some centres undefined), the growth was 23.7% (inactive).

As to `N/C(=N\c1nc2ccccc2s1)NC(=O)Nc1ccc(Cl)cc1Cl`, the growth was -51.3% (active).

For `CC1=C(C#N)C2=NNCC(c3ccccc3)=NN2C(c2ccccc2)=C1`, the growth is 105% (inactive).

The subject of another test is HOP-62 NSCLC. The test is described as above. The settings on record: 10 µM unless noted.
On to `CCCSc1nc(Nc2ccc(S(N)(=O)=O)cc2)c(C#N)c(-c2ccc(Cl)cc2)n1`, for which the growth is -2.6% (active).

Consider `CCCCSc1nc(Nc2ccc(S(N)(=O)=O)cc2)c(C#N)c(-c2ccc(Cl)cc2)n1`, for which the growth is 10.6% (inactive).

Take `Cn1cc(-c2cc3nc(-c4cn(C)c5ncccc45)cc(N)n3n2)c2ccccc21`: the growth is -13.6% (active).

As for `Cc1ccc(C2=NN(c3nc(-c4cc5ccccc5oc4=O)cs3)C(c3ccc(C)cc3)C2)cc1` (centres undefined), the growth was 91.2% (inactive).

Turning to `Cc1ccc2c(c1)nc(-c1ccccc1)n2CC(=O)N=Nc1c(O)[nH]c2ccc(Br)cc12`, the growth is -58.7% (active).

As for `O=C(Cn1nc(-c2ccccc2)ccc1=O)N/N=C/c1ccc(N2CCOCC2)cc1`, the growth is 96% (inactive).

As to `O=C(NN1C(=O)/C(=C/C=C/c2ccc([N+](=O)[O-])o2)SC1=S)c1ccc(Cl)cc1`, the growth is -98.8% (active).

As for `CCCCSc1nc(Nc2ccc(S(N)(=O)=O)cc2)c(C#N)c(-c2cc(OC)c(OC)c(OC)c2)n1`, the growth is 81.4% (inactive).

As for `COc1cc2c3c(n(CCCN4CCC[C@@H]4CO)c(=O)c2cc1OC)-c1cc2c(cc1C3=O)OCO2`, the growth was -53.3% (active).

Consider `Cn1cc(-c2cc(N)n3nc(-c4cn(C)c5ncc(Br)cc45)cc3n2)c2cc(Br)cnc21`, for which the growth is 48.3% (inactive).

For the compound `Cn1cc(-c2cc(N)n3nc(-c4c[nH]c5ccccc45)cc3n2)c2cccnc21`, the growth is 62.6% (inactive).

`CN(C)c1nc(NCCNS(=O)(=O)c2ccc(C3=Nc4c(N)nc(N)nc4NC(c4ccccc4)C3)cc2)nc(Nc2ccc(F)cc2)n1` (centres undefined): the growth is 81.1% (inactive).

`COc1ccc(-c2ccc(SCC(=O)NCCc3ccc(S(N)(=O)=O)cc3)nn2)cc1`: the growth is 81.3% (inactive).

For the compound `O=C(CCN1C(=O)/C(=C/c2ccc(F)cc2)SC1=S)N1CCOCC1`, the growth is 109% (inactive).

`Cc1cc2nc3c4ccccc4n(CC4=NCCN4)c3nc2cc1C`: the growth is -72.5% (active).

Regarding `Cc1ccc(C(=O)NN2C(=O)/C(=C/C=C/c3ccc([N+](=O)[O-])o3)SC2=S)cc1`, the growth was -70% (active).

Take `Cc1cc2nc3c([nH]c2cc1C)c1ccc(=O)cc1n3CCN(C)C`: the growth is 43.2% (inactive).

As to `N/C(=N\c1nc2ccccc2s1)NC(=O)Nc1c(Cl)cccc1Cl`, the growth was 58.7% (inactive).

Turning to `Brc1ccc(-c2n(Cc3ccc4ccccc4c3)c(-c3ccccc3)c(-c3ccccc3)[n+]2Cc2ccc3ccccc3c2)cc1`, the growth is -83.4% (active).

On to `C=C1CC[C@@H]2[C@]3(C)COC(c4cn[nH]c4-c4ccc(Br)cc4)O[C@@H]3CC[C@@]2(C)[C@@H]1C/C=C1/C(=O)OCC1O` (some centres undefined), for which the growth is -46.1% (active).

On to `COc1ccc(-c2nc3cc(C)ccc3n2CC(=O)N=Nc2c(O)[nH]c3ccc(Br)cc23)cc1`, for which the growth was -49.7% (active).

For the compound `CC12CC[C@@H]3[C@]4(C)COC(c5cn[nH]c5-c5cccc(Br)c5)O[C@@H]4CC[C@@]3(C)[C@@H]1CC(C1=CCOC1=O)O2` (some centres undefined), the growth was 70.3% (inactive).

Turning to `COc1c(F)ccc(C(=O)Nc2ccc3nc(NC(=O)C4CCCN(S(=O)(=O)c5ccc(C#N)cc5)C4)sc3c2)c1F` (centres undefined), the growth was 104% (inactive).

As for `COc1ccc2c(c1)c(-c1cc3nc(-c4cn(C)c5ncccc45)cc(N)n3n1)cn2C`, the growth is -25.8% (active).

In the case of `CC(=O)c1cc(C(=O)c2ccccc2)n2c1ccc1ccccc12`, the growth is 87.5% (inactive).

On to `COc1ccc2[nH]c(=O)c(CSc3nccc(-c4ccc(OC)c(OC)c4)n3)cc2c1`, for which the growth is 0.29% (active).

As to `COc1ccc(NC(=O)Cn2c3c(sc2=O)[C@H]2[C@@H](O)[C@@H](O)[C@H](O)[C@@H]2CS3)cc1`, the growth was 99.5% (inactive).

Consider `C=C1CCC2C3(C)COC(c4cccs4)OC3CCC2(C)C1CC(Sc1ccccc1)C1=CCOC1=O` (centres undefined), for which the growth is 118% (inactive).

As to `CC1CN(c2oc(-c3ccc([N+](=O)[O-])cc3)nc2C#N)CC(C)O1` (centres undefined), the growth was 98.9% (inactive).

As for `Cc1occc1C(=O)NN1C(=O)/C(=C/C=C/c2ccc([N+](=O)[O-])o2)SC1=S`, the growth is -9.58% (active).

As for `N=C1N=C(SCc2nc3ccccc3[nH]2)NC(=O)/C1=C/c1ccc(Cl)cc1`, the growth was 102% (inactive).

These data come from PubChem BioAssay (NCI).
